Results taken from PMC12820563, “FoxP3 forms a head-to-head dimer in vivo and stabilizes its multimerization on adjacent microsatellites”.
Whole data set: some 16,000 sequences, median “rpm ratio (pull-down/input)” near 0.94, cut for the highest 2% near 1.7. The full list was thinned out, with the highest values kept by preference.

molecular target: T1, MBP-FoxP1dN (Mus musculus, UniProt P58462 326-579); test: PD-seq (MBP pull-down with sequencing); 20 mM Tris-HCl pH 7.5, 100 mM NaCl, 1.5 mM MgCl2, 0.4 uM protein, 0.1 uM dsDNA library, 30 min, room temperature, amylose pull-down; high values mean tight binding; details: protein: recombinant; tags: His6-MBP; chain copies: 2; dsDNA, one strand shown
T1 sequence: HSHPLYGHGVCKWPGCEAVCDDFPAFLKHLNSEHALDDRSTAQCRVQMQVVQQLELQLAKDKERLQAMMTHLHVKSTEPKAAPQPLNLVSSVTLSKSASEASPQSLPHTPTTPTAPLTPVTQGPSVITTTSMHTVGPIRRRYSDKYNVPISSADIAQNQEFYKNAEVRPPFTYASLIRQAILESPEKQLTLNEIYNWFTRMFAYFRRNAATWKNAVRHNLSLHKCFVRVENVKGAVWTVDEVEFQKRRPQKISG
Method in brief: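 Binding is the reads-per-million enrichment of pull-down relative to input, pooled across replicates. For this, 0.4 µM His6-MBP-tagged mouse FoxP3 or FoxP1 fragment lacking the N-terminus, made in E. coli, was incubated with 0.1 µM Klenow-filled double-stranded degenerate DNA library for 30 min at room temperature in Tris pH 7.5 buffer with NaCl and MgCl2. Complexes bound to amylose resin were washed three times before proteinase K released the DNA for PCR barcoding and Illumina sequencing.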

Sequence | binding signal
GATGATTGTTCTCCCAGCTGATGAATTTTTGACGTCGAGTAAACAAATTTTCCTAATCTTTCTGTTCAAGCGCCATCTAC | 0.91 RPM ratio (pull-down/input)
GATGATTGTTCTCCCAGCTGATGAATTGTTTGGGTCGAGTAAACAAATTTTCCTAATCTTTCTGTTCAAGCGCCATCTAC | 1.79 RPM ratio (pull-down/input)
GATGATTGTTCTCCCAGCTGATGAATTCATCGTGTCGAGTAAACAAATTTTCCTAATCTTTCTGTTCAAGCGCCATCTAC | 0.891 RPM ratio (pull-down/input)
GATGATTGTTCTCCCAGCTGATGAATTTAGGTACTCGAGTAAACAAATTTTCCTAATCTTTCTGTTCAAGCGCCATCTAC | 0.947 RPM ratio (pull-down/input)
GATGATTGTTCTCCCAGCTGATGAATTGGTCCCATCGAGTAAACAAATTTTCCTAATCTTTCTGTTCAAGCGCCATCTAC | 0.976 RPM ratio (pull-down/input)
GATGATTGTTCTCCCAGCTGATGAATTAGTCTGGTCGAGTAAACAAATTTTCCTAATCTTTCTGTTCAAGCGCCATCTAC | 0.822 RPM ratio (pull-down/input)
GATGATTGTTCTCCCAGCTGATGAATTTATGGGATCGAGTAAACAAATTTTCCTAATCTTTCTGTTCAAGCGCCATCTAC | 0.919 RPM ratio (pull-down/input)
GATGATTGTTCTCCCAGCTGATGAATTCTATTGTTCGAGTAAACAAATTTTCCTAATCTTTCTGTTCAAGCGCCATCTAC | 1.99 RPM ratio (pull-down/input)
GATGATTGTTCTCCCAGCTGATGAATTTACCTACTCGAGTAAACAAATTTTCCTAATCTTTCTGTTCAAGCGCCATCTAC | 1.24 RPM ratio (pull-down/input)
GATGATTGTTCTCCCAGCTGATGAATTTTGGATGTCGAGTAAACAAATTTTCCTAATCTTTCTGTTCAAGCGCCATCTAC | 0.849 RPM ratio (pull-down/input)
GATGATTGTTCTCCCAGCTGATGAATTATCTGTGTCGAGTAAACAAATTTTCCTAATCTTTCTGTTCAAGCGCCATCTAC | 1.03 RPM ratio (pull-down/input)
GATGATTGTTCTCCCAGCTGATGAATTGTTTTCGTCGAGTAAACAAATTTTCCTAATCTTTCTGTTCAAGCGCCATCTAC | 2.02 RPM ratio (pull-down/input)
GATGATTGTTCTCCCAGCTGATGAATTCTAATCCTCGAGTAAACAAATTTTCCTAATCTTTCTGTTCAAGCGCCATCTAC | 0.781 RPM ratio (pull-down/input)
GATGATTGTTCTCCCAGCTGATGAATTGTTTACGTCGAGTAAACAAATTTTCCTAATCTTTCTGTTCAAGCGCCATCTAC | 2.79 RPM ratio (pull-down/input)
GATGATTGTTCTCCCAGCTGATGAATTCGTCTCTTCGAGTAAACAAATTTTCCTAATCTTTCTGTTCAAGCGCCATCTAC | 0.871 RPM ratio (pull-down/input)
GATGATTGTTCTCCCAGCTGATGAATTCTTTATGTCGAGTAAACAAATTTTCCTAATCTTTCTGTTCAAGCGCCATCTAC | 1.04 RPM ratio (pull-down/input)
GATGATTGTTCTCCCAGCTGATGAATTAGTCACCTCGAGTAAACAAATTTTCCTAATCTTTCTGTTCAAGCGCCATCTAC | 0.877 RPM ratio (pull-down/input)
GATGATTGTTCTCCCAGCTGATGAATTACAGTACTCGAGTAAACAAATTTTCCTAATCTTTCTGTTCAAGCGCCATCTAC | 1.06 RPM ratio (pull-down/input)
GATGATTGTTCTCCCAGCTGATGAATTCATATTCTCGAGTAAACAAATTTTCCTAATCTTTCTGTTCAAGCGCCATCTAC | 0.83 RPM ratio (pull-down/input)
GATGATTGTTCTCCCAGCTGATGAATTGCGCGAATCGAGTAAACAAATTTTCCTAATCTTTCTGTTCAAGCGCCATCTAC | 1.14 RPM ratio (pull-down/input)
GATGATTGTTCTCCCAGCTGATGAATTACTTTGGTCGAGTAAACAAATTTTCCTAATCTTTCTGTTCAAGCGCCATCTAC | 0.952 RPM ratio (pull-down/input)
GATGATTGTTCTCCCAGCTGATGAATTATTCTGATCGAGTAAACAAATTTTCCTAATCTTTCTGTTCAAGCGCCATCTAC | 0.97 RPM ratio (pull-down/input)

Sequence | binding signal
GATGATTGTTCTCCCAGCTGATGAATTTGGTACGTCGAGTAAACAAATTTTCCTAATCTTTCTGTTCAAGCGCCATCTAC | 0.997 RPM ratio (pull-down/input)
GATGATTGTTCTCCCAGCTGATGAATTTGCAGTTTCGAGTAAACAAATTTTCCTAATCTTTCTGTTCAAGCGCCATCTAC | 1.02 RPM ratio (pull-down/input)
GATGATTGTTCTCCCAGCTGATGAATTGGTGCCATCGAGTAAACAAATTTTCCTAATCTTTCTGTTCAAGCGCCATCTAC | 0.972 RPM ratio (pull-down/input)
GATGATTGTTCTCCCAGCTGATGAATTATCTTGGTCGAGTAAACAAATTTTCCTAATCTTTCTGTTCAAGCGCCATCTAC | 0.937 RPM ratio (pull-down/input)
GATGATTGTTCTCCCAGCTGATGAATTGCTATTTTCGAGTAAACAAATTTTCCTAATCTTTCTGTTCAAGCGCCATCTAC | 2.22 RPM ratio (pull-down/input)
GATGATTGTTCTCCCAGCTGATGAATTCTCCTTGTCGAGTAAACAAATTTTCCTAATCTTTCTGTTCAAGCGCCATCTAC | 0.774 RPM ratio (pull-down/input)
GATGATTGTTCTCCCAGCTGATGAATTACCCATATCGAGTAAACAAATTTTCCTAATCTTTCTGTTCAAGCGCCATCTAC | 1.07 RPM ratio (pull-down/input)
GATGATTGTTCTCCCAGCTGATGAATTCGGTTTCTCGAGTAAACAAATTTTCCTAATCTTTCTGTTCAAGCGCCATCTAC | 0.847 RPM ratio (pull-down/input)
GATGATTGTTCTCCCAGCTGATGAATTTTCAATATCGAGTAAACAAATTTTCCTAATCTTTCTGTTCAAGCGCCATCTAC | 1.06 RPM ratio (pull-down/input)
GATGATTGTTCTCCCAGCTGATGAATTCGGACTATCGAGTAAACAAATTTTCCTAATCTTTCTGTTCAAGCGCCATCTAC | 0.87 RPM ratio (pull-down/input)
GATGATTGTTCTCCCAGCTGATGAATTGCATTTATCGAGTAAACAAATTTTCCTAATCTTTCTGTTCAAGCGCCATCTAC | 1.77 RPM ratio (pull-down/input)
GATGATTGTTCTCCCAGCTGATGAATTGTTATGTTCGAGTAAACAAATTTTCCTAATCTTTCTGTTCAAGCGCCATCTAC | 2.01 RPM ratio (pull-down/input)
GATGATTGTTCTCCCAGCTGATGAATTGAGGCTGTCGAGTAAACAAATTTTCCTAATCTTTCTGTTCAAGCGCCATCTAC | 0.891 RPM ratio (pull-down/input)
GATGATTGTTCTCCCAGCTGATGAATTGAACTAATCGAGTAAACAAATTTTCCTAATCTTTCTGTTCAAGCGCCATCTAC | 0.992 RPM ratio (pull-down/input)
GATGATTGTTCTCCCAGCTGATGAATTATTTACGTCGAGTAAACAAATTTTCCTAATCTTTCTGTTCAAGCGCCATCTAC | 2.19 RPM ratio (pull-down/input)
GATGATTGTTCTCCCAGCTGATGAATTGTAATACTCGAGTAAACAAATTTTCCTAATCTTTCTGTTCAAGCGCCATCTAC | 1.04 RPM ratio (pull-down/input)
GATGATTGTTCTCCCAGCTGATGAATTCGCGGACTCGAGTAAACAAATTTTCCTAATCTTTCTGTTCAAGCGCCATCTAC | 0.757 RPM ratio (pull-down/input)
GATGATTGTTCTCCCAGCTGATGAATTGTTCTATTCGAGTAAACAAATTTTCCTAATCTTTCTGTTCAAGCGCCATCTAC | 1.34 RPM ratio (pull-down/input)
GATGATTGTTCTCCCAGCTGATGAATTAGTGTTATCGAGTAAACAAATTTTCCTAATCTTTCTGTTCAAGCGCCATCTAC | 1.8 RPM ratio (pull-down/input)
GATGATTGTTCTCCCAGCTGATGAATTGTTAGTATCGAGTAAACAAATTTTCCTAATCTTTCTGTTCAAGCGCCATCTAC | 1.76 RPM ratio (pull-down/input)
GATGATTGTTCTCCCAGCTGATGAATTTATATGATCGAGTAAACAAATTTTCCTAATCTTTCTGTTCAAGCGCCATCTAC | 1.14 RPM ratio (pull-down/input)
GATGATTGTTCTCCCAGCTGATGAATTGTCACATTCGAGTAAACAAATTTTCCTAATCTTTCTGTTCAAGCGCCATCTAC | 1.2 RPM ratio (pull-down/input)

Sequence | binding signal
GATGATTGTTCTCCCAGCTGATGAATTCTGTTGATCGAGTAAACAAATTTTCCTAATCTTTCTGTTCAAGCGCCATCTAC | 2.26 RPM ratio (pull-down/input)
GATGATTGTTCTCCCAGCTGATGAATTCAGATATTCGAGTAAACAAATTTTCCTAATCTTTCTGTTCAAGCGCCATCTAC | 1.01 RPM ratio (pull-down/input)
GATGATTGTTCTCCCAGCTGATGAATTCAGTCGTTCGAGTAAACAAATTTTCCTAATCTTTCTGTTCAAGCGCCATCTAC | 0.873 RPM ratio (pull-down/input)
GATGATTGTTCTCCCAGCTGATGAATTGTGATTATCGAGTAAACAAATTTTCCTAATCTTTCTGTTCAAGCGCCATCTAC | 1.74 RPM ratio (pull-down/input)
GATGATTGTTCTCCCAGCTGATGAATTCCGGGATTCGAGTAAACAAATTTTCCTAATCTTTCTGTTCAAGCGCCATCTAC | 0.754 RPM ratio (pull-down/input)
GATGATTGTTCTCCCAGCTGATGAATTATGGCAATCGAGTAAACAAATTTTCCTAATCTTTCTGTTCAAGCGCCATCTAC | 1.23 RPM ratio (pull-down/input)
GATGATTGTTCTCCCAGCTGATGAATTATTTATATCGAGTAAACAAATTTTCCTAATCTTTCTGTTCAAGCGCCATCTAC | 1.75 RPM ratio (pull-down/input)
GATGATTGTTCTCCCAGCTGATGAATTGAATTGATCGAGTAAACAAATTTTCCTAATCTTTCTGTTCAAGCGCCATCTAC | 0.941 RPM ratio (pull-down/input)
GATGATTGTTCTCCCAGCTGATGAATTAACATAATCGAGTAAACAAATTTTCCTAATCTTTCTGTTCAAGCGCCATCTAC | 1.45 RPM ratio (pull-down/input)
GATGATTGTTCTCCCAGCTGATGAATTCGGGATTTCGAGTAAACAAATTTTCCTAATCTTTCTGTTCAAGCGCCATCTAC | 0.851 RPM ratio (pull-down/input)
GATGATTGTTCTCCCAGCTGATGAATTCTTTTGGTCGAGTAAACAAATTTTCCTAATCTTTCTGTTCAAGCGCCATCTAC | 1 RPM ratio (pull-down/input)
GATGATTGTTCTCCCAGCTGATGAATTGATGACTTCGAGTAAACAAATTTTCCTAATCTTTCTGTTCAAGCGCCATCTAC | 0.994 RPM ratio (pull-down/input)
GATGATTGTTCTCCCAGCTGATGAATTCGCCACTTCGAGTAAACAAATTTTCCTAATCTTTCTGTTCAAGCGCCATCTAC | 0.857 RPM ratio (pull-down/input)
GATGATTGTTCTCCCAGCTGATGAATTTGCGATCTCGAGTAAACAAATTTTCCTAATCTTTCTGTTCAAGCGCCATCTAC | 0.924 RPM ratio (pull-down/input)
GATGATTGTTCTCCCAGCTGATGAATTTGTGTTTTCGAGTAAACAAATTTTCCTAATCTTTCTGTTCAAGCGCCATCTAC | 2.61 RPM ratio (pull-down/input)
GATGATTGTTCTCCCAGCTGATGAATTATGTAATTCGAGTAAACAAATTTTCCTAATCTTTCTGTTCAAGCGCCATCTAC | 1.31 RPM ratio (pull-down/input)
GATGATTGTTCTCCCAGCTGATGAATTCCAGGCTTCGAGTAAACAAATTTTCCTAATCTTTCTGTTCAAGCGCCATCTAC | 0.758 RPM ratio (pull-down/input)
GATGATTGTTCTCCCAGCTGATGAATTATCCGCATCGAGTAAACAAATTTTCCTAATCTTTCTGTTCAAGCGCCATCTAC | 1.15 RPM ratio (pull-down/input)
GATGATTGTTCTCCCAGCTGATGAATTATACTGCTCGAGTAAACAAATTTTCCTAATCTTTCTGTTCAAGCGCCATCTAC | 0.951 RPM ratio (pull-down/input)
GATGATTGTTCTCCCAGCTGATGAATTATATATATCGAGTAAACAAATTTTCCTAATCTTTCTGTTCAAGCGCCATCTAC | 1.16 RPM ratio (pull-down/input)
